In PubChem BioAssay (NCI):
The panel holds about 83,000 compounds, 20% with a hit somewhere; the sample as a whole holds those more often.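 The endpoint reported here, percent growth, reads 100 for growth as untreated, 0 for no net growth and -100 for all cells dead.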 Activity calls are given as the source filed them. The calls were made as follows: active = growth percent below 10; inactive = the rest.

Tested on: HL-60(TB) leukemia
Assay: NCI-60 one-dose screen, 48 h (100 = growth as untreated, 0 = no growth, -100 = all killed)
Conditions: 10 µM unless noted

Row | Compound | growth
1 | O=C(NNc1nc(Cl)nc(N2CCN(C(c3ccccc3)c3ccccc3)CC2)n1)c1ccccc1 | -22.5% (active)
2 | Cc1cc(-c2ccccc2)cc(SC#N)[n+]1[O-] | 7.14% (active)
3 | CCCCCCCCCCCCSC1=C(Cl)C(=O)C(OC)=C(OC)C1=O | -46.2% (active)
4 | OC(COc1ccccc1Cl)CN1CCN(c2cccc(Cl)c2)CC1 (centres undefined) | 112% (inactive)
